Test [1] relates to Human papillomavirus type 1a protein E7 (residues 44-93). Put plainly: HPV1a E7 fragment binders on microarrays, primary screen, biochemical, small-molecule microarray, residues 44-93, 635 nm fluorescence (AID 1108).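 Further: E7 fragment applied at 1 µg/mL in TBST for 1 h at 4 C; score combines spot fluorescence with its signal to noise ratio.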 As to conditions: small-molecule microarray binding, fluorescence 635 nm; higher = more signal.
Test [2] is described as follows: modulators of HCV replicon luciferase signal, primary screen, HCV replication inhibitor project, Huh7 cells, luciferase reporter (AID 1109).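 Further: huh7 hepatoma cells harbouring a luciferase neomycin HCV replicon reporter; luciferase luminescence as measure of HCV replicon replication; test concentration not given here.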 As to conditions: 48 h, higher = more signal.
Test [3] concerns the target Left-right determination factor 2 (Homo sapiens) (UniProt O00292). Put plainly: LEFTY2 binders on small-molecule microarrays, primary screen, biochemical, small-molecule microarray, 635 nm fluorescence scan (AID 1110). As to conditions: LEFTY2 binding, higher = more signal.
Test [4] addresses Calmodulin-1 (Homo sapiens) (UniProt P0DP23). Description: CALM1 binders on microarrays, EGTA buffer, profiling panel, biochemical, small-molecule microarray, Cy5-labelled CALM1 (AID 1111).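 Further: labelled calmodulin applied in Tris saline Tween buffer holding calcium plus EGTA and DTT.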 As to conditions: Cy5-CALM1 binding fluorescence, higher = more signal.
For test [5] the target is unchanged. Put plainly: calcium-bound CALM1 binders on microarrays, profiling panel, artefact control for SMM control-protein annotation, biochemical, small-molecule microarray, Cy5-labelled CALM1, plus calcium (AID 1112).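 Further: score merges spot fluorescence with signal to noise from triplicate slides.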 As to conditions: Cy5-CALM1 binding fluorescence, higher = more signal.
A short description of test [6]: small-molecule microarray binders of probe aWnt5a, primary screen, biochemical, biotinylated probe, 635/667 nm fluorescence (AID 1113).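 Further: score merges 667 nm fluorescence intensity with signal-to-noise per printed feature.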 As to conditions: higher = more signal.
The nature of test [7]: small-molecule microarray binders of probe aShh, primary screen, biochemical, biotinylated probe, 635/667 nm fluorescence (AID 1114).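 Further: probe is biotin-labelled aShh protein from a stem cell growth factor screen; measures binding of labelled protein to compounds printed on the slide; score merges feature fluorescence at 667 nm with signal-to-noise.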 As to conditions: higher = more signal.
Test [8] is described as follows: small-molecule microarray binders of probe aNog, primary screen, biochemical, biotinylated probe, 635/667 nm fluorescence (AID 1115).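 Further: probe is biotinylated aNog protein used at 0.15 µg/mL for 1 h at 4 C; z-score combines 667 nm fluorescence of each spot with its signal to noise.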 As to conditions: higher = more signal.
The target of test [9] is Torsin-1A-interacting protein 1 (Homo sapiens) (UniProt Q5JTV8). Description: LAP1 binders from COS7 cell lysate, primary screen, small-molecule microarray, 635/667 nm fluorescence (AID 1116). As to conditions: COS7-hLAP1 lysate binding, 635 nm fluorescence, higher = more signal.
Chain of Torsin-1A-interacting protein 1 (Homo sapiens) (Q5JTV8 whole entry, looked up): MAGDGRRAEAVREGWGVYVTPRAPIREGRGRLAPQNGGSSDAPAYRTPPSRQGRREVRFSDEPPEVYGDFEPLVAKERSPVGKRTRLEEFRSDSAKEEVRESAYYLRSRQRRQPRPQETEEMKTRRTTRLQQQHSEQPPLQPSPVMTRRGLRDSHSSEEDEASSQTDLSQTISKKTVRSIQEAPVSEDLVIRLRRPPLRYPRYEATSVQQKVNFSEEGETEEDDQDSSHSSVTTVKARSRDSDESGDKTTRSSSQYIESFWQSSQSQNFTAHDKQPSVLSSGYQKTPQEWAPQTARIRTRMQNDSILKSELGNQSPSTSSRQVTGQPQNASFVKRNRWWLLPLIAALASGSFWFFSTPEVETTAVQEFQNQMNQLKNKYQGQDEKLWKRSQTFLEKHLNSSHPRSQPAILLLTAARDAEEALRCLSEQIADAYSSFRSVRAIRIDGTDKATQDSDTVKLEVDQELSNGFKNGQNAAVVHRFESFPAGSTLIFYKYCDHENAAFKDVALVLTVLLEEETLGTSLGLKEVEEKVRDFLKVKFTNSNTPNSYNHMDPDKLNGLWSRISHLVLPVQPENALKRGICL
Test [10] has as its target Alpha-bungarotoxin (Bungarus multicinctus) (UniProt P60615). Description: alpha-bungarotoxin binders on microarray, profiling panel, artefact control for SMM control protein annotation, biochemical, small-molecule microarray, Alexa647 label, 635/667 nm fluorescence (AID 1117). As to conditions: alpha-BTX-A647 binding fluorescence, higher = more signal.

Chain of Left-right determination factor 2 (Homo sapiens) (O00292 whole entry, looked up): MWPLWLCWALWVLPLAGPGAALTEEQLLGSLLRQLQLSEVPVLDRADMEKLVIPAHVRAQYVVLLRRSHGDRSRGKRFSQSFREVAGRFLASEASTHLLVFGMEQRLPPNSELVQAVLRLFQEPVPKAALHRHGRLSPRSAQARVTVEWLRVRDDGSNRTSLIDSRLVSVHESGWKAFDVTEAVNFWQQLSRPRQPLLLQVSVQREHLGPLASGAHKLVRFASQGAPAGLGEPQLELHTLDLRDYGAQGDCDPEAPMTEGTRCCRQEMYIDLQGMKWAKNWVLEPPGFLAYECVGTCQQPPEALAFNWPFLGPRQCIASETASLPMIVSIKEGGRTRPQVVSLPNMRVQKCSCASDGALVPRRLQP
Chain of Alpha-bungarotoxin (Bungarus multicinctus) (P60615 whole entry, looked up): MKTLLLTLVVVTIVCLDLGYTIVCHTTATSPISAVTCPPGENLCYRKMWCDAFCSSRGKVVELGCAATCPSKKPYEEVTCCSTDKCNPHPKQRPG

Take `CN1C(=O)C2C=CC(C(O)c3ccc(I)cc3)N(NC(=O)OC(C)(C)C)C2C1=O` (stereo not given): the composite z-score in test [1] is 1.41; in [3], 0.0192; in test [4], 0.526; in test [5], 0.202; in [6], -0.0165; in [7] it was 0.151. Further, the composite z-score in test [8] worked out at 1.26; in test [9], 1.4; in [10], 1.01. In addition, in [2], the z-score stood at 0.0411.

`C=C(COC)/C(=C/C[C@H](OC(=O)c1ccncc1)c1ccc(CO)o1)c1cc(C(=O)OC)ccc1OC`: the composite z-score in test [1] is 0.822; in test [3], 0.208; in test [4] it was 0.0845; in test [5], -0.409; in [6], -0.0107; in test [7], -0.0553. For the same compound, the composite z-score in test [8] was -0.0446; in test [9], 0.0683; in [10], 0.318. Also, the z-score in [2] is -0.718.

Take `O=C1CCCC=C1C(O)CCOCc1ccccc1` (stereo not given): the composite z-score in test [1] was -0.649; in test [3], 0.408; in test [4], -0.314; in test [5], -0.605; in [6], -0.0735; in [7], -0.209. The composite z-score was -0.0236 in test [8], 0.266 in [9] and 0.129 in test [10]. This compound gave a z-score in test [2] of 0.939.

On to `CC(CCN1CCCCc2nc(C)c(C)cc21)=NOC(C)CN1CCCCc2nc(C)c(C)cc21` (stereo not given), for which the composite z-score in [1] was 1.41; in [3] it was 1.45; in test [4], 0.447; in [5] it was -0.788; in [6], -0.096; in test [7], -0.0709. Moreover, the composite z-score in [8] is -0.0762; in test [9], 0.201; in [10], 1.23. The z-score in test [2] is -2.95.

Consider `COC(=O)C1=C(C)[C@@H](O)[C@@H](C)[C@H](c2c(OC)c(OC)c(C)c(OC)c2OC)O1`, for which the composite z-score in test [1] is -0.685; in test [3] it was 0.494; in test [4], -0.628; in test [5] it was -0.787; in [6], -0.171; in test [7], -0.0011. In addition, the composite z-score in test [8] was -0.135; in [9], 0.272; in test [10], 0.138. In [2], this compound showed a z-score of -0.566.

With `COC(=O)CC=C[C@H](C)[C@@H](OCc1ccccc1Br)C(C)C`, the composite z-score in test [1] is -0.261; in [3], 0.551; in test [4], -0.354; in [5], -0.679; in test [6] it was -0.0417; in test [7] it was -0.138. The results for the composite z-score in test [8], in test [9] and in test [10] were -0.333, -0.173 and 1.54, respectively. The compound also showed a z-score in [2] of 0.0087.

`COc1ccc(O[C@H]2C=C[C@@H](c3ccccc3)O[C@@H]2COC(=O)N2CCCCC2)cc1`: the composite z-score is -0.57 in test [1]; -0.0284 in test [3]; -0.781 in test [4]; -1.33 in test [5]; -0.0512 in test [6]; -0.0146 in test [7]. The composite z-score is -0.267 in test [8], 0.323 in test [9] and -0.195 in test [10]. The z-score in test [2] was -1.34.

Regarding `CCOC(=O)CCN1C(=O)[C@H]2[C@H]3[C@H](O)[C@H](O)CC(=NOC[C@@H](O)COCc4ccco4)[C@@H]3CC[C@H]2C1=O`, the composite z-score in test [1] is 0.201; in test [3], -0.157; in [4], 0.2; in [5] it was 0.369; in test [6], -0.0462; in [7] it was -0.223. Moreover, the figures for the composite z-score in [8], in test [9] and in [10] were -0.0381, 0.657 and 0.557, respectively. In test [2], the z-score was 0.395.

Take `[N-]=[N+]=NCc1ccccc1C[C@]1(C(=O)NCc2ccccc2)N=C(c2ccc(OCCCO)cc2)O[C@H]1c1ccccc1N=[N+]=[N-]`: the composite z-score in test [1] is 0.878; in test [3], -0.612; in test [4], 1.35; in test [5], 0.743; in test [6] it was 0.0068; in test [7], 0.162. The figures for the composite z-score in test [8], in test [9] and in test [10] were -0.716, 0.855 and 0.947, respectively. The compound further returned a z-score in [2] of -2.05.

In the case of `COC(=O)[C@@H]1N=C(c2ccc(OCCCO)cc2)O[C@@H]1c1ccccc1N=[N+]=[N-]`, the composite z-score in test [1] was 0.515; in [3], -0.187; in [4], 1.54; in test [5] it was 1.04; in test [6], -0.0445; in [7], 0.214. In addition, the composite z-score was determined as 0.619 in [8], 1.27 in test [9] and 1.42 in test [10]. The compound further had a z-score in [2] of -1.66.

For `COCCCNC(=O)[C@]1(Cc2ccccc2)N=C(c2ccc(OCCCO)cc2)O[C@@H]1c1ccccc1`, the composite z-score in test [1] was 1.09; in test [3] it was -0.248; in test [4], 1.81; in [5], 0.213; in test [6], 0.201; in [7], 0.299. Besides, the composite z-score was 1.89 in test [8], 1.84 in [9] and 1.32 in test [10]. In addition, the z-score in [2] is -1.05.

`CCOC(=O)C[C@H]1[C@H](OC(=O)c2cc3ccccc3oc2=O)[C@@H](NC(=O)c2ccc3ccccc3n2)c2cc(OCCCO)ccc2N1C(=O)c1ccccc1`: the composite z-score is 0.15 in test [1]; 0.473 in test [3]; 0.218 in test [4]; 0.179 in test [5]; 0.0374 in test [6]; -0.138 in test [7]. Further, the composite z-score stood at 0.108 in test [8], 1.12 in test [9] and 0.593 in [10]. Also, in test [2], the z-score was -1.4.

The values are drawn from PubChem BioAssay.
